Screens from PubChem BioAssay.
ASK1 primary – ASK1 kinase inhibitors, primary screen, biochemical, AlphaScreen; AlphaScreen MKK6 phosphorylation by ASK1, luminescence; 22,000 compounds, 0.99% hits; inhibition, % at 7.44 µM; Mitogen-activated protein kinase kinase kinase 5 (Homo sapiens), Q99683; in the data active = inhibition above about 35%;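 also: 0% = median of compound wells and 100% = no enzyme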
ULK1 primary – ULK1 kinase inhibitors, primary screen, biochemical, AlphaScreen. AlphaScreen Atg13 phosphorylation by ULK1, luminescence. inhibition, % at 5.96 µM. AID 1259251, 2017. 30,000 compounds, 1.9% hits; in the data active = inhibition above about 43%;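 also: 0% = median of compound wells and 100% = no enzyme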
AlphaScreen intf – AlphaScreen signal interference by compounds, dose response, artefact control for ASK1 inhibitor project, biochemical, TruHits beads; shares compounds with ASK1 primary; signal interference counterscreen; IC50, µM; 220 compounds, 20% hits;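 active = IC50 of 10 µM or lower in the counterscreen; inactive = IC50 above 10 µM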;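 also: loss of AlphaScreen light from TruHits beads alone with no ASK1 enzyme present; potency of signal reduction so a low IC50 flags an assay artifact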
Active calls of the source: *; i = inactive; nt = no result shown; ! = not active in a repeat. An excerpt weighted towards active compounds, which were near 2.5% of everything screened.

SMILES | ASK1 primary | ULK1 primary | others
c1cc(-c2ccc3[nH]ncc3c2)nc(Nc2ccc(N3CCOCC3)cc2)n1 | 38* | 65* | AlphaScreen intf=>19
Cn1c(Nc2nc(Nc3ccc(N4CCOCC4)cc3)c3[nH]cnc3n2)nc2ccccc21 | 15 | 2
FC(F)(F)c1ccc(Cn2cnc3c(NCCN4CCOCC4)nc(N4CCN(Cc5ccc6c(c5)OCO6)CC4)nc32)cc1 | 6 | -42
COc1ccc(-c2ncn(-c3ccc(Nc4nccc(-c5cc(C#N)cc(N6CCNCC6)c5)n4)cc3)n2)cn1 | 45* | -387 | AlphaScreen intf=>19
FC(F)(F)c1ccc(Cn2cnc3c(NCCN4CCOCC4)nc(Nc4ccc(C(F)(F)F)cc4)nc32)cc1 | 5 | -36
O=Cc1oc2ccc([N+](=O)[O-])cc2c1O | nt | 3
COc1cc2nc(Nc3cc(OC)c(OC)c(OC)c3)nc(N)c2cc1OC | -13 | -10
FC(F)(F)c1ccc(Cn2cnc3c(NCc4cccc(C(F)(F)F)c4)nc(Nc4ccc5ncccc5c4)nc32)cc1 | 40* | 0 | AlphaScreen intf=>20
c1cc(Nc2ccc3c(c2)OCO3)nc(N2CCN(Cc3ccc4c(c3)OCO4)CC2)n1 | 37* | -30 | AlphaScreen intf=>20
COc1cc(NC(=O)c2cccc(-n3cc(/C=C/C(=O)c4ccccc4)cn3)c2)ccc1CN(C)C | -18 | 21
CCCNc1nc(-c2ccc(OC)nc2)nc2c1ncn2Cc1ccc(C(F)(F)F)cc1 | -7 | -8
O=C(NCc1cccc(C(F)(F)F)c1)c1ccnc(N2CCOCC2)c1 | -16 | 0
Clc1nccc(NCc2nc3ccccc3[nH]2)n1 | -7 | 6
FC(F)(F)c1ccc(Cn2cnc3c(NCc4ccccc4)nc(-c4ccc(N5CCOCC5)nc4)nc32)cc1 | 45* | 2 | AlphaScreen intf=>20
CC(=O)Nc1ccc(NC(=O)c2ccnc(N3CCC(N4CCOCC4)CC3)c2)cc1 | -2 | -2
COc1ccc(-c2ncc(C)c(Nc3cc(OC)c(OC)c(OC)c3)n2)cc1 | 22 | 67*
COc1ccc(CCNC(=O)c2cnc(NCCCN3CCCC3=O)s2)cc1 | 1 | -27
c1cnc2ccc(Nc3nc(Nc4ccc(N5CCOCC5)cc4)c4[nH]cnc4n3)cc2c1 | 41* | -12 | AlphaScreen intf=>20
O=C(NC1CC1)c1ccc(-c2nc(NCCCN3CCCC3=O)c3ncn(CCN4CCCC4=O)c3n2)cc1 | -2 | 0
COc1cc(OC)nc(Oc2ccccc2/C=N/NC(=O)OC(C)(C)C)n1 | nt | -1
NC(=O)c1ccc(-c2nc(NCCN3CCOCC3)c3ncn(-c4ccccc4)c3n2)cc1 | 3 | -14
COc1cc(/C=C(\C#N)C(=O)Nc2ccc([N+](=O)[O-])cc2)ccc1OC(C)=O | nt | 10
NC(=O)c1cncc(-c2csc3ccccc23)c1 | 12 | -17
FC(F)(F)c1cccc(CNc2ccnc(Nc3ccccc3)n2)c1 | -1 | -20
COc1cc(N2CCOCC2)ccc1Nc1cc(Nc2cccnc2)c(C(F)(F)F)cn1 | 30 | 19
SMILES | ASK1 primary | ULK1 primary | others
Nc1nc(Nc2ccc(N3CCOCC3)cc2)cc(NC2CCN(Cc3ccccc3)CC2)n1 | 43*! | 19 | AlphaScreen intf=>23
COc1cc2nc(Nc3cccc(N(C)C)c3)nc(Nc3ccc4c(c3)OCO4)c2cc1OC | 61* | 0 | AlphaScreen intf=3.6*
CC(=O)c1cccc(-c2cc(Nc3ccc(N4CCOCC4)cc3)nc(N)n2)c1 | 8 | 8
Fc1cc(-c2ccnc(Nc3ccc(N4CCOCC4)cc3)n2)cc(N2CCN(C3CC3)CC2)c1 | 40* | 56* | AlphaScreen intf=>19
COc1cc2nc(Nc3ccc(N4CCOCC4)cc3)nc(Nc3cc(OC)c(OC)c(OC)c3)c2cc1OC | 53* | -4 | AlphaScreen intf=7.7*
COc1cc2nc(Nc3cccc(N(C)C)c3)nc(Nc3ccc(N4CCOCC4)cc3)c2cc1OC | 56* | -4 | AlphaScreen intf=6.4*
c1ccc(Nc2nc(Nc3ccc4ncccc4c3)nc3nc[nH]c23)cc1 | -29 | 24
COc1cc2nc(Nc3cc(OC)c(OC)c(OC)c3)nc(Nc3ccccc3)c2cc1OC | 16 | -37
FC(F)(F)c1ccc(Cn2cnc3c(NCc4cccc(C(F)(F)F)c4)nc(-c4ccc(N5CCOCC5)nc4)nc32)cc1 | 28 | -2
CNC(=O)c1ccccc1Nc1cc(Nc2ccc3c(c2)CC(=O)N3)ncc1C(F)(F)F | 0 | 73*
CN(C)c1cccc(Nc2nc(Nc3ccc(N4CCOCC4)cc3)c3[nH]cnc3n2)c1 | 36* | -3 | AlphaScreen intf=i
COc1ccc(CCNc2cc(-c3cccs3)ncn2)cc1 | -1 | -1
Cc1cnc(-c2csc3ccccc23)nc1Nc1ccc(N2CCOCC2)cc1 | 42* | -11 | AlphaScreen intf=>20
Cc1cnc(Nc2ccc(-n3cnc(N4CCOCC4)n3)cc2)cc1Nc1ccccc1C(N)=O | -31 | 27
N#Cc1cc(-c2ccnc(Nc3ccc(-c4ccccn4)cc3)n2)cc(N2CCOCC2)c1 | 21 | 4
NC(=O)c1ccc(-c2cc(NCc3cccnc3)nc(N)n2)cc1 | 2 | 24
CC(C)[C@H](O)C(=O)N[C@H]1CC[C@H](C(=O)Nc2ccc3[nH]ncc3c2)C1 | -1 | 5
COc1cc(Nc2nc(NCc3cccnc3)c3ncn(CCN4CCCC4=O)c3n2)cc(OC)c1OC | -11 | 24
Cc1cc(NCCc2ccc(O)cc2)nc(N2CCN(Cc3ccc4c(c3)OCO4)CC2)n1 | 37* | 8 | AlphaScreen intf=>18
COc1ccc(CC(=O)Nc2cc(-c3cn[nH]c3)ccn2)cc1 | -4 | 6
OC1CCN(c2ccc(Nc3nccc(-c4cc(F)cc(N5CCN(C6CC6)CC5)c4)n3)cc2)CC1 | 41* | 55* | AlphaScreen intf=>19
Cc1nn(C)c(C)c1-c1nc(Nc2ccc(Oc3ccccc3)cc2)c2[nH]cnc2n1 | 0 | -34
c1ccc(CN2CCC(Nc3nc(Nc4ccc(N5CCOCC5)cc4)nc4nc[nH]c34)CC2)cc1 | 36* | 18 | AlphaScreen intf=>20
CCNc1cc(C(=O)NCc2ccccc2)c2ccccc2n1 | -12 | -4
c1ccc2c(c1)CCN(c1nccc(Nc3ccc(N4CCOCC4)cc3)n1)C2 | 50* | 7 | AlphaScreen intf=i
SMILES | ASK1 primary | ULK1 primary | others
Cc1cnc(N2CCc3ccccc3C2)nc1NCc1ccccc1 | -3 | -12
Cc1cc(NCc2ccccc2)nc(NCCN2CCOCC2)n1 | 8 | -20
Cc1cc(Nc2ccc(N3CCOCC3)cc2)nc(Nc2cccc(N(C)C)c2)n1 | 41* | -5 | AlphaScreen intf=>20
Oc1ccc(CCNc2ccnc(NCCN3CCOCC3)n2)cc1 | -4 | 5
CC(C)N(CCNC(=O)c1ccc2nc(Nc3ccccc3)sc2c1)C(C)C | 5 | -11
CCN(CC)CCCC(C)Nc1c2ccc(Cl)cc2nc2ccc(OC)cc12 (stereo not given) | nt | 4
COc1ccc(CCNc2nc(Nc3ccc(N4CCOCC4)cc3)nc3c2ncn3Cc2ccc(C(F)(F)F)cc2)cc1 | 72* | -19 | AlphaScreen intf=9.5*
Cc1ccc(-c2ncn(-c3ccc(Nc4cc(-c5cnn(C)c5)c(Cl)cn4)cc3)n2)cn1 | -18 | -26
COc1cc2nc(Nc3ccccc3)nc(Nc3ccccc3)c2cc1OC | 16 | -12
COc1cc2nc(NCc3ccc4c(c3)OCO4)nc(Nc3ccc(N4CCOCC4)cc3)c2cc1OC | 51* | 0 | AlphaScreen intf=6.3*
Cc1cnc(Nc2ccc(-n3ccnc3)cc2)nc1NCc1cccnc1 | 18 | 19
